# Results: PubChem BioAssay
# Where “and” joins values, the source holds several entries; their conditions need not be identical. Equal values may be shown once. Calls of active or inactive are those of the source. Rule as the data show it, unless noted: active = parasite load remaining mostly below about 12% (no sharp cut-off); inactive = mostly above about 10%.
# Legend:
# [1] = hESC survival regulators, cell-based (AID 493140; call rule not given here;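 also: cells exposed to compounds for four days before counting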); settings: human embryonic stem cell survival screen; stronger effect = higher value
# [2] = liver-stage malaria parasite growth inhibition, primary screen, cell-based, HepG2, luciferase luminescence, HepG2 viability (AID 624349);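 also: 100% = mean of DMSO negative control wells on the same plate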; settings: P. berghei liver stage in HepG2, luciferase luminescence, concentration not given here; parasite load remaining: stronger effect = lower value; viability: measured here: HepG2 viability without parasites
# [3] = sensitizers of A549 cells to miR-34 induction, primary screen, imaging, A549 dox-inducible miR-34, nuclei and caspase counts (AID 1347080;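 active = compounds whose cell count with miR-34 switched on is under 0.7 times the count with it off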); settings: A549 miR-34 inducible, Hoechst nuclei count, 48 h
# [4] = survival rescue of mitochondrial mutant cells in low glucose, primary screen, MELAS cybrids, Rieske KO mouse fibroblasts, CellTiter-Glo (AID 1508586;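 active = mean z-score across replicates of 1.96 or higher in either the MELAS or the Rieske mutant cell line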;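 also: z relative to plate mean and SD of compound and empty wells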)
# [5] = stronger effect = lower value, cell number ratio, induced over uninduced
# [6] = measured here: relative caspase fold change +Dox/-Dox
# [7] = measured here: total cells with miR-34 induction, stronger effect = lower value
# [8] = measured here: total cells without miR-34 induction
# [9] = MELAS cybrid survival, CellTiter-Glo 48 h, stronger effect = higher value
# [10] = Rieske KO mouse fibroblast survival, CellTiter-Glo 72 h
SMILES,survival [1],parasite load remaining [2],viability [2],"fold change [3, 5]","fold change [3, 6]","cell count [3, 7]","cell count [3, 8]","z-score [4, 9]","z-score [4, 10]"
O=C1NCCN1c1ncc([N+](=O)[O-])s1,3.92 (inactive),95% (inactive) and 83.2% (inactive),122% and 79.5%,0.899 (inactive),1.68,8920,9920,0.58 (inactive),-0.169
CNc1ncnc2c1ncn2[C@@H]1O[C@H](CO)[C@@H](O)[C@H]1O,5.42 (inactive),23.9% (inactive) and 70.7% (inactive),132% and 78.2%,0.829 (inactive),1.48,7800,9420,0.118 (inactive),-0.237
CC1(C)S[C@@H]2[C@H](NC(=O)COc3ccccc3)C(=O)N2C1C(=O)O (some centres not stated) (tested in a mixture with another compound),4 (inactive),98.8% (inactive),75.5%,0.957 (inactive),0.818,9020,9430,-0.168 (inactive),-0.00269
CN(C)CC/C=C1\c2ccccc2CSc2ccccc21,–,36.7% (inactive),110%,0.831 (inactive),1.19,6880,8280,-0.0112 (inactive),-0.183
CO[C@@]1(NC(=O)[C@H](C(=O)O)c2ccc(O)cc2)C(=O)N2C(C(=O)O)=C(CSc3nnnn3C)CO[C@@H]21,–,81.8% (inactive),98.4%,0.861 (inactive),1.17,8980,10400,0.452 (inactive),-0.352
Nc1ncn(C2O[C@H](CO)[C@@H](O)[C@H]2O)c(=O)n1 (some centres not stated),–,151% (inactive),108%,0.664 (active),1.38,2060,3100,-0.101 (inactive),0.0147
Cc1cc(C=Cc2ccc3cc(N(C)C)ccc3[n+]2C)c(C)n1-c1ccccc1,2.17 (inactive),0.11% (inactive),48.8%,1.3 (inactive),1.04,2390,1840,0.882 (inactive),0.984
CCOC1O[C@H]([C@@H](COCc2ccccc2)OCc2ccccc2)[C@H](OCc2ccccc2)[C@H]1O (some centres not stated),–,66.9% (inactive),70.5%,0.904 (inactive),0.887,8110,8970,-0.366 (inactive),0.506
CCC(=O)[C@@]1(C)[C@H](C)C[C@H]2[C@@H]3CCC4=CC(=O)C=C[C@]4(C)[C@H]3[C@@H](O)C[C@@]21C,5.08 (inactive),104% (inactive),73.1%,0.901 (inactive),0.845,7190,7980,-0.53 (inactive),0.51
C=C(NC(=O)C(=C)NC(=O)c1csc(C2=N[C@H]3c4csc(n4)[C@H]4NC(=O)c5csc(n5)[C@H]([C@@](C)(O)[C@@H](C)O)NC(=O)[C@H]5CSC(=N5)/C(=C\C)NC(=O)[C@H]([C@@H](C)O)NC(=O)c5csc(n5)[C@]3(CC2)NC(=O)[C@H](C)NC(=O)C(=C)NC(=O)[C@H](C)NC(=O)[C@H](C(C)CC)N[C@@H]2C=Cc3c([C@H](C)O)cc(nc3[C@H]2O)C(=O)O[C@@H]4C)n1)C(N)=O (some centres not stated),–,8.38% (inactive),102%,0.85 (inactive),1.56,7430,8740,5.43 (active),3.6
CC(C)(C)NCC(O)COc1ccccc1C1CCCC1 (configuration not stated),4.5 (inactive),64.8% (inactive),78.7%,0.898 (inactive),0.683,7970,8880,-0.603 (inactive),-0.983
CO[C@@H]1[C@@H](O[C@@H]2O[C@H](C)[C@@H](O[C@H]3C[C@@](C)(OC(=O)CC(C)C)[C@@H](O)[C@H](C)O3)[C@H](N(C)C)[C@H]2O)[C@@H](CC=O)C[C@@H](C)[C@@H](O)/C=C/C=C/C[C@@H](C)OC(=O)C[C@H]1OC(C)=O,–,40.7% (inactive),45.1%,0.924 (inactive),0.331,7880,8530,-0.757 (inactive),-0.227
